PubChem BioAssay AID1347426 (Functional Genomics Laboratory (NCATS/FGL), 2020)
The campaign covered roughly 31,000 sequences. About 1,400 (4.5%) were called active.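 Rule for the calls: active = median seed-adjusted z-score above 1 or below -1; inactive = the rest.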 Shown is part of a subset that was picked to be rich in actives.

Assay: Novel Modifiers of Survival Motor Neuron (SMN) Protein: Gene Identification via Genome-wide siRNA Screen;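 note: luminescence tracks full-length SMN protein made from the SMN2 reporter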
Settings: HEK293T SMN2-luciferase reporter, siRNA knockdown, 72 h; actives lie on both sides
Procedure, shortened: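 Each of three siRNAs per gene is reverse-transfected (1 pmol) into reporter HEK293T cells whose luciferase output tracks SMN protein level. After 72 h culture, ONE-Glo luminescence is control-normalized, log10-transformed and MAD-standardized; Common Seed Analysis deprioritizes seed-driven hits.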

Row | Sequence | median seed-adjusted z-score
1 | CAGUGUUAAUGACCGAAGATT against EIF4G1 | -0.978 (inactive)
2 | CGCCUCCAGUUUUAACUCUTT against POU2F3 | -1.53 (active)
3 | CCUUCAUUAAUGAGUCAUATT against ZNF426 | 0.2 (inactive)
4 | AGAUUAUCAUAUUGGGUGATT against RAB7B | 0 (inactive)
5 | GGAUCCAGCUUUUCCUCGATT against ABCC10 | -1.56 (active)
6 | GCCGCAUCGUAGCUCGUAATT against RRAD | -0.267 (inactive)
7 | CGACAUGAUCUCCUACUCATT against ABLIM2 | -0.26 (inactive)
8 | GAGUAUGCCGUGAAGAUCATT against RPS6KA2 | 0.139 (inactive)
9 | GUAACAACAUCAUCCUAGATT against HSPG2 | 0.478 (inactive)
10 | GGUCCCAGCUUGAAGAGAATT against CSTB | 1.08 (active)
11 | GCCUGACCAUCUCCAUUGUTT against USH1C | -0.164 (inactive)
12 | CGACAAGCCCAAUGUUUAUTT against SSU72 | -1.64 (active)
13 | GCAUUGGUGUAUGGAAUUATT against SLC6A15 | 0.0939 (inactive)
14 | CUCUACCCGUGCUAUAUAATT against TIGD1 | 0.224 (inactive)
15 | AGAGCGGUCUGACAGUGGATT against NUDT1 | -0.175 (inactive)
16 | CAGUCUUACUGGGAACAAUTT against TGDS | -0.196 (inactive)
17 | GCUUACUAGUUUGAACGGATT against SPATA5 | -1.04 (active)
18 | CACUCGCAGUUAAUAUCAUTT against AZIN1 | -1.14 (active)
19 | AAGCACAACUUGACCGUGATT against USP20 | -0.369 (inactive)
20 | CACCUGCUAUGUUACGGGATT against BAT2 | 0.0889 (inactive)
21 | GCUUUAUGCUGCUAAGGCATT against PGD | -1.55 (active)
22 | AAGUGGGAGUUACAUUAAATT against DLGAP2 | 0.295 (inactive)

Row | Sequence | median seed-adjusted z-score
23 | UCCUUUAACUCGACAGUCATT against DRG2 | -0.175 (inactive)
24 | CCUGAUUACUAUAAGAUCATT against BRD4 | 1.13 (active)
25 | GCUGGAAAAGGUUAACGAATT against PKNOX1 | 0.68 (inactive)
26 | CCUACGUUACUUUCCCUCATT against FOXD4L6 | -0.137 (inactive)
27 | CGAUCAAUCCAACCGCACATT against MEIS3 | 0.207 (inactive)
28 | GGAGAUUCAGAUCCUCAAATT against JAK3 | -0.0926 (inactive)
29 | GCAUAUUCCAAACUAGUGATT against STARD6 | 0.0605 (inactive)
30 | GAAUAGAGAUCAAAUUCCATT against CD163 | 0.021 (inactive)
31 | GGAUUUGCCGAAUUAACAATT against RELB | 1.16 (active)
32 | GGACGUGGACCAUUACUGUTT against LITAF | 0.0771 (inactive)
33 | CCUCUAGAAGGAUCUAAUATT against MMP19 | 0.43 (inactive)
34 | ACAUCAUGAGGAAUGCUAUTT against UCP3 | 1.23 (active)
35 | GAACAUCCGUGAGCAAGGATT against KCNJ8 | 0.329 (inactive)
36 | GGCUCUUAAUAUUCGAAUATT against GPR22 | 0.705 (inactive)
37 | GGAAAAGUAUGAACUGAAATT against TREM1 | 0 (inactive)
38 | ACAUCUGCCUGAUCUCAUATT against INDO | 0.0511 (inactive)
39 | GGCGGCAAGACGUAAGGAATT against SEMA3B | 0.000251 (inactive)
40 | GCCUAUUCAUCGGAAGGUATT against SENP2 | 0 (inactive)
41 | GUACGAGACCUGUUCCAGATT against UCK2 | -1.51 (active)
42 | GAAGCUGUGAGAUAGAGAATT against LCN8 | 0.112 (inactive)
43 | CGGAGAACAUUGUUGUUCUTT against TMTC2 | 0.0277 (inactive)
44 | AGUGGACAACAGAACAAUATT against SNRPG | -3.09 (active)

Row | Sequence | median seed-adjusted z-score
45 | GCCUUCAAUUUUCAUACAATT against ZNF19 | 0 (inactive)
46 | GGAUCGAUUCUGAAUAUGATT against PAPSS1 | -0.648 (inactive)
47 | GGAAUUCUUUGGGCUGAAATT against MMP1 | 0.205 (inactive)
48 | GGCCCAUAUUCAUCUGCUATT against STYX | 0.694 (inactive)
49 | GUCCGGUGUUUGAACCUGATT against ABHD2 | -1.21 (active)
50 | GGAGGAUACUUUAGAACAATT against NDC80 | 0.0855 (inactive)
51 | UCUUAGAUGUCAAGCUGAATT against RNF7 | -1.18 (active)
52 | GACCCUAAGCAGUAUAAGATT against CHSY3 | -0.113 (inactive)
53 | GGAAUACUCAGAUCGGGAATT against MAP3K3 | -0.182 (inactive)
54 | GAUGCUAUGGAAUACCAUATT against METTL4 | 0.244 (inactive)
55 | GAGAUAUUUGAGUCGUUAATT against GBP7 | 0 (inactive)
56 | GGCUGAAAACGGAGCACAATT against PCDHB16 | -0.523 (inactive)
57 | CACAGAUUCGAGAAAUUCATT against SF3B1 | -3.65 (active)
58 | GGAAUUCGAUGGGAACUUUTT against CACHD1 | 0.119 (inactive)
59 | CCAUCUGCUUUCCCGAGUATT against GNAZ | -0.604 (inactive)
60 | UGCCUUAUCUGGAAGCAAATT against ERMAP | -0.276 (inactive)
61 | GGGUGGGUUACAUAGCACATT against CLDN19 | 0 (inactive)
62 | GUGCUUCAGUAGGUAUGUATT against ASNS | -1.1 (active)
63 | CCUUCUAAUUCGCAAGGUATT against REL | -0.358 (inactive)
64 | GGCUAGUGAUAUACUAUAUTT against RPS6KA6 | -0.0821 (inactive)
65 | GUGUCGAGCUUGCAACUGUTT against LAMC2 | -0.186 (inactive)
66 | UGAUGGUUGUGACAAUUGUTT against SUPT4H1 | -1.01 (active)

Row | Sequence | median seed-adjusted z-score
67 | GAGGCUCGGUAAUCAAUGATT against DERL1 | 0.22 (inactive)
68 | GGAGAAAGAAUGACGAGAATT against TGFBR2 | 0.8 (inactive)
69 | CAGAACCUGUUGUAGAAAATT against GSPT2 | 0.846 (inactive)
70 | CGUCAGAUCUGAACAAGAATT against CHST4 | 0.349 (inactive)
71 | CAAGAGCAGUUUAAUAGCATT against BAT3 | 0.567 (inactive)
72 | CAACAAUCCUAUAAUUCCATT against UBE2Q2 | 0.146 (inactive)
73 | CUACUGUCCUGAUGUAUCATT against MYF5 | -0.786 (inactive)
74 | CAAGGAGAGGCAUAACGUATT against DNASE1L3 | 0.0678 (inactive)
75 | GGUUUUUGCUGGACAAACATT against PPP2R3C | 0.295 (inactive)
76 | CAUGGACCCUGAUGACAUATT against UROD | 1.11 (active)
77 | GCAAGUGGUUUGUCAGUAATT against B3GALT5 | 0.144 (inactive)
78 | CGUCCAUACUUACCUAAUUTT against UGT2A1 | 0.213 (inactive)
79 | CCACGUAACUAUCAUAAGATT against TLL1 | 0.396 (inactive)
80 | GCCUUGCGCUAAAUCUCGATT against NSD1 | -0.372 (inactive)
81 | CCACCAACGAAUACGUCUATT against PRKCSH | -0.0512 (inactive)
82 | GAACCAAAUUGUACGAGAATT against IRX3 | -0.285 (inactive)
83 | CGCUGAAGUUUGUCCCUAATT against SEPX1 | -0.0545 (inactive)
84 | GCCUCCAAAGGUUACAUUUTT against UBE2E1 | 0.888 (inactive)
85 | GCGCAAUAAUGAACGGCAATT against GALNT14 | 0 (inactive)
86 | CAAAGAGAUUUGUACAGAUTT against ZNF140 | 0.587 (inactive)
87 | CUAAGAUGGUUAUCAAGAATT against SLC1A2 | 0.249 (inactive)
88 | GGAUGAACCCAAUCCCAAUTT against UBE2A | 0.306 (inactive)

Row | Sequence | median seed-adjusted z-score
89 | CAUACGGACUGUACCUUUATT against PSMC5 | -1.06 (active)
90 | GGAUUCAUGAGUCUAUAUATT against SLC25A27 | 0.0916 (inactive)
91 | GUUUGUAGGUCGUCAGAAATT against NDUFS6 | -0.0128 (inactive)
92 | GGGUGGACGUGGAUACUUATT against NFE2L1 | 0.689 (inactive)
93 | CAAGGUUGAUGGGCGUGUATT against HNRNPA3 | 0.915 (inactive)
94 | CCCUAGAGUAUUACACGGATT against DGKD | 0.35 (inactive)
95 | CAAGAAUGACUGUGAUGAATT against PLA2G12A | 0.139 (inactive)
96 | GAAUAUGAAACAUUCGAUATT against GLRX3 | 0.0784 (inactive)
97 | GAAGUCACGUCACUACUUATT against ZNF644 | 0.389 (inactive)
98 | GAGCCGUACUAUGACCUGATT against SSTR2 | -0.162 (inactive)
99 | GGAUAAUGGAGAACUCAGATT against NSFL1C | -0.0899 (inactive)
100 | GAACUUUGAUGACGAGUGATT against RAD23A | -1.13 (active)
101 | CCAGAUUGCUAGUAUCUCATT against TRAK1 | 0.298 (inactive)
102 | GAAUGAUGAUGCAUGCCUUTT against MS4A10 | -0.24 (inactive)
103 | GGACUUGGAUUCGAGGAUATT against COL15A1 | 0.161 (inactive)
104 | GGGACAUCCGAGAUCCUAATT against LAMB1 | 1.07 (active)
105 | AGAUCGACUUGAUCGUGCATT against CDK10 | 0.327 (inactive)
106 | CGCCUACACUCCUACGUGUTT against ZDHHC24 | -0.695 (inactive)
107 | CUCCUGCUGCAAAACAAUATT against SLC25A6 | -0.928 (inactive)
108 | GGAUCGCACUCAUGUGGAATT against A4GALT | -0.286 (inactive)
